The text below walks through data of the supplement of paper PMC10338343.

± gives the standard deviation.

The test system of the experiment is MILI (PIWIL2) piRISC loaded with L1MC piRNA (26 nt). The experiment can be described thus: pre-steady-state target cleavage rate (min^-1); guide: L1MC piRNA 5'p-UAACUAAAUACUAUGCAAGCUGUAGG; MIWI and MILI are mouse PIWI proteins and EfPiwi is from a freshwater sponge; tags in brackets are library labels; higher = faster piRNA-guided slicing of the target. The gist of the method:
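At 33 °C in HEPES–potassium acetate buffer, a transcribed, DNA-blocked target RNA library […] was exposed for 0–8 or 0–960 min to 1 nM active affinity-purified piRISC carrying a single synthetic guide, with or without 500 nM GTSF1 partner protein. Uncleaved targets were sequenced and normalised to depth and to weakly complementary targets. With three trials pooled and k3 capped at 0.0001 min^-1, a burst-and-steady-state fit produced the pre-steady-state cleavage rate.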

[1] abbreviates: auxiliary factor: 500 nM mouse GTSF1.
Setting [2] is: auxiliary factor: none (no GTSF1).
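Note: 1 nM active piRISC with 0.1 nM target library at 33 °C single turnover.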

As to UCCUGCUACAGCUUGCAUAGUAUAAACAAA, the “pre-steady-state target cleavage rate” value under setting [1] stood at 0.0722 ± 0.022.
In the case of UCCUGGAUGUGCUUGCAUAGUAUUUAGUGA, the “pre-steady-state target cleavage rate” value under setting [1] was found to be 0.11 ± 0.017.
UCCUGGUACAGCUAGCAUAGAAUUUAGUUA: the “pre-steady-state target cleavage rate” value under setting [1] worked out at 0.313 ± 0.084.
Still for that read-out and setting: for UCCUGGAUCAGCUUGCAUAGUAUUUUCUUA the value was 0.0452 ± 0.013.
Regarding UCCUGGAUCAGCUACCAUAGUAUUUUCAAA, the “pre-steady-state target cleavage rate” value under setting [2] was below 0.0001.
On to UCCUGGAUCAGCUACGAUAGUAUUUUCAAA, for which the “pre-steady-state target cleavage rate” value under setting [2] was below 0.0001.
UCCUGGAACAGCUUGCAUCAGUAUUUAGUUA: the “pre-steady-state target cleavage rate” value under setting [1] was found to be 0.0151 ± 0.0061.
Consider UCCUGGAUGUCGAACCAUAGUAUUUAGUUA, for which the “pre-steady-state target cleavage rate” value under setting [1] is 0.00718 ± 0.0019.
UCCUGCUACAGCUUCGAUAGUAUUUAGAAA: under setting [1], the “pre-steady-state target cleavage rate” value came to 0.0541 ± 0.017.
Consider UCCUGGUACUCCUUGCAUAGUAUUUACAAA, for which the “pre-steady-state target cleavage rate” value under setting [1] came out at 0.0123 ± 0.006.
In the case of UCCUGGAUGUCGUUGCAUAGUAUUUAUUUA, the “pre-steady-state target cleavage rate” value under setting [1] was 0.0344 ± 0.011.
In the case of UCCUGGAUGUCGAACCAUAGUUUUUUGUUA, the “pre-steady-state target cleavage rate” value under setting [1] is below 0.0001.
Consider UCCUGGAACAGGUUGCAUAGUAUUUACAAA, for which the “pre-steady-state target cleavage rate” value under setting [1] was 0.0582 ± 0.013.
With UCCUGGAUGUCGAAGCAUAGUAUUUCGUUA, the “pre-steady-state target cleavage rate” value under setting [1] turned out to be 0.00855 ± 0.0046.
For the sequence UCCUGGAUGUCGAAGCAUAGUAUAAUGUUA, under setting [1], the “pre-steady-state target cleavage rate” value stood at 0.0052 ± 0.0029.
As to UCCUGGAUGUCGUUCCUUAGUAUUUAGUUA, the “pre-steady-state target cleavage rate” value under setting [2] was below 0.0001.
For the sequence UCCUGGAUGUCGAACCAUAGUAGUUUAGUUA, the “pre-steady-state target cleavage rate” value under setting [1] is below 0.0001.
As to UCCUCCUACAGCUUGCAUAGUAUUUUGAUA, the “pre-steady-state target cleavage rate” value under setting [1] was found to be 0.112 ± 0.024.
As for UCCUGGAUCAGCUUGCAUAGUUUUUACAAA, the “pre-steady-state target cleavage rate” value under setting [1] is 0.012 ± 0.0052.
Regarding UCCUGCUACAGCUUGCAUAGUAAAAAGAAA, under setting [1], the “pre-steady-state target cleavage rate” value stood at 0.0111 ± 0.0048.
UCCUGGAUGUGCUUGCAUAGUAUUUAGGUA: the “pre-steady-state target cleavage rate” value under setting [1] was 0.0373 ± 0.011.
On the same count and under the same terms, the value for UCCUGGAUGUCCUUGCAUAGUAUUUACAUA was 0.039 ± 0.013; that for UCCUGGAUCAGCUACCAUAGUAUUUAGUAA was 0.127 ± 0.012.
For the sequence UCCUGCUACUCGUUGCAUAGUAUUUAGAAA, the “pre-steady-state target cleavage rate” value under setting [1] amounted to 0.179 ± 0.032.
Still for that read-out and setting: the value for UCCUGGAUCAGCUUGCAAUGUAUUUAGAAA was 0.0496 ± 0.013.
Consider UCCUGGAUGUCGAACGUAUCUUAUUAGUUA, for which the “pre-steady-state target cleavage rate” value under setting [2] was below 0.0001.
On to UCCUGGAUGAGCUUGCAUUCUAUUUAGUUA, for which the “pre-steady-state target cleavage rate” value under setting [1] came to 0.0348 ± 0.0092.
Consider UCCUGGAUCAGCUUGGAUAGAAUUUAGUUA, for which, under setting [1], the “pre-steady-state target cleavage rate” value is 0.0242 ± 0.0065.
With UCCUGGAUCAGCUUGCAUAGUUUUUACUUA, the “pre-steady-state target cleavage rate” value under setting [1] turned out to be 0.00933 ± 0.0038.
Same read-out and setting: the value for UCCUGGUAGAGCUUGCAUAGUAUUUUCAAA was 0.00621 ± 0.0031; that for UCCUGGUUGAGCUUGCAUAGUAUUUAGAAA was 0.0925 ± 0.026.
As to UCCUGCUACAGCUUGCUAAGUAUUUAGUAA, the “pre-steady-state target cleavage rate” value under setting [1] is 0.0923 ± 0.022.
Consider UCCUGGAUCAGCUUGCAUAGUAUUAUGUAA, for which the “pre-steady-state target cleavage rate” value under setting [1] worked out at 0.00562 ± 0.0035.
As for UCCUGGUACAGCAUGCAUAGUAUUUACAAA, the “pre-steady-state target cleavage rate” value under setting [1] came out at 0.127 ± 0.033.
Regarding UCCUGGAUGUCGAUGCAUAGUAAUUAGUAA, the “pre-steady-state target cleavage rate” value under setting [1] amounted to 0.0439 ± 0.013.
As to UCCUGCUACAGCAAGCAUAGUAUUUAGAAA, the “pre-steady-state target cleavage rate” value under setting [1] came out at 0.217 ± 0.052.
On the same count and under the same terms, the value for UCCUCCUACAGCUUGCAUAGUAAUUUCAAA was 0.182 ± 0.038.
For UCCUGGAUGUCGAACAAUAGUAUUUAGUUA, the “pre-steady-state target cleavage rate” value under setting [2] is below 0.0001.
UCCUGGUACAGCUUGCAUUGUAUUUAGUAA: the “pre-steady-state target cleavage rate” value under setting [1] stood at 0.112 ± 0.024.
For UCCUGGAUGAGCUUGCUAAGUAUUUAGUAA, the “pre-steady-state target cleavage rate” value under setting [1] was found to be 0.0109 ± 0.0046.
Consider UCCUGGAUGUCGAAGCAUAGUAUCUAGUUA, for which the “pre-steady-state target cleavage rate” value under setting [1] came to 0.0263 ± 0.0077 and the “pre-steady-state target cleavage rate” value under setting [2] is 0.00418 ± 0.0019.
With UCCUGGAUGAGCUUCCUUAGUAUUUAGUUA, the “pre-steady-state target cleavage rate” value came to 0.132 ± 0.019 under setting [1] and 0.00577 ± 0.0024 under setting [2].
For UCCUGGAUGUGGUUGCAUAGUAUUUUGUUA, in that order: 0.0586 ± 0.023 and 0.0039 ± 0.0037.
As to UCCUGGAUCAGCUUGCAUAGUCAUUUAGUUA, the “pre-steady-state target cleavage rate” value under setting [1] turned out to be 0.0161 ± 0.0075 and the “pre-steady-state target cleavage rate” value under setting [2] is 0.00581 ± 0.0023.
In the case of UCCUGGAUGAGCUUGCAAUGUAUUUAGUAA, the “pre-steady-state target cleavage rate” value under setting [1] is 0.0194 ± 0.0045 and the “pre-steady-state target cleavage rate” value under setting [2] turned out to be 0.00717 ± 0.0024.
For UCCUGGAUCUGCUUGCUUAGUAUUUAGUUA, the “pre-steady-state target cleavage rate” value under setting [1] worked out at 0.238 ± 0.017 and the “pre-steady-state target cleavage rate” value under setting [2] was found to be 0.00748 ± 0.0024.
In the case of UCCUGGAUGUGCUUGCAAAGUAUAUAGUUA, the “pre-steady-state target cleavage rate” value is, setting by setting: under setting [1], 0.0264 ± 0.0072; under setting [2], 0.00311 ± 0.0024.
In the same order, the values of UCCUGGUACAGCAACCAUAGUAUUUAGUUA are 0.286 ± 0.042 and 0.00442 ± 0.0027.
As to UCCUGCUACAGCUUGCAUUGUAUUUAGUAA, the “pre-steady-state target cleavage rate” value by setting is: under setting [1], 0.176 ± 0.018; under setting [2], 0.00356 ± 0.002.
As to UCCUGGAUGUGCUUGAAUAGUAUUUAGUUA, the “pre-steady-state target cleavage rate” value runs as follows: under setting [1], 0.127 ± 0.013; under setting [2], 0.00936 ± 0.0025.
As for UCCUGGAUGAGCAAGCAUAGUAUUUAGUAA, the “pre-steady-state target cleavage rate” value under setting [1] turned out to be 0.123 ± 0.018 and the “pre-steady-state target cleavage rate” value under setting [2] was determined as 0.00443 ± 0.0027.
Take UCCUGGUACUGCUUGCAAAGUAUUUAGUUA: the “pre-steady-state target cleavage rate” value came out at 0.0806 ± 0.01 under setting [1] and 0.00779 ± 0.0021 under setting [2].
With UCCUGGAUGUCGUUAGCAUAGUAUUUAGUUA, the “pre-steady-state target cleavage rate” value came out at 0.0539 ± 0.012 under setting [1] and 0.00456 ± 0.0029 under setting [2].
In the case of UCCUGGUACAGCAACCAUAGUAUUUAGUAA, the “pre-steady-state target cleavage rate” value reads like this: under setting [1], 0.313 ± 0.064; under setting [2], 0.00382 ± 0.0021.
In the case of UCCUGGAUGAGGUUGCAUAGUUUUUAGUUA, the “pre-steady-state target cleavage rate” value under setting [1] is 0.00694 ± 0.0049 and the “pre-steady-state target cleavage rate” value under setting [2] was determined as 0.00583 ± 0.0024.
For the sequence “UCCUGGAUGUCGAAGCAUAGUAUUUAGUUG [g2:g16:cont:t1G]”, the “pre-steady-state target cleavage rate” value reads like this: under setting [1], 0.0225 ± 0.0063; under setting [2], 0.00543 ± 0.0019.
Consider UCCUGGAUCAGCUUGCAUAGUAUAUUGUUA, for which the “pre-steady-state target cleavage rate” value is, setting by setting: under setting [1], 0.118 ± 0.014; under setting [2], 0.00518 ± 0.0025.
Consider UCCUGGAUGUCGAUAGCAUAGUAUUUAGUUA, for which the “pre-steady-state target cleavage rate” value is, setting by setting: under setting [1], 0.0459 ± 0.014; under setting [2], 0.00341 ± 0.0026.
In the case of UCCUGCUACAGCAUGCAUAGUAUAUAGUUA, the “pre-steady-state target cleavage rate” value runs as follows: under setting [1], 0.284 ± 0.03; under setting [2], 0.0054 ± 0.0024.
UCCUGGAUGUCCUUGCAUAGUAUUUAGAUA: the “pre-steady-state target cleavage rate” value came out at 0.118 ± 0.018 under setting [1] and 0.00265 ± 0.0023 under setting [2].
As to UCCUGGUACAGCUUGCAUAGAUAUUUAGUUA, the “pre-steady-state target cleavage rate” value reads like this: under setting [1], 0.0243 ± 0.011; under setting [2], 0.00568 ± 0.0026.
